The values below come from ChEMBL document CHEMBL3988442, “University of Dundee, Small-Polar-MMV Screening Library” (2021).

Results with a measured potency or affinity are listed apart.

Protein translocase subunit SecA (Escherichia coli (strain K12)), sequence (P10408 whole entry): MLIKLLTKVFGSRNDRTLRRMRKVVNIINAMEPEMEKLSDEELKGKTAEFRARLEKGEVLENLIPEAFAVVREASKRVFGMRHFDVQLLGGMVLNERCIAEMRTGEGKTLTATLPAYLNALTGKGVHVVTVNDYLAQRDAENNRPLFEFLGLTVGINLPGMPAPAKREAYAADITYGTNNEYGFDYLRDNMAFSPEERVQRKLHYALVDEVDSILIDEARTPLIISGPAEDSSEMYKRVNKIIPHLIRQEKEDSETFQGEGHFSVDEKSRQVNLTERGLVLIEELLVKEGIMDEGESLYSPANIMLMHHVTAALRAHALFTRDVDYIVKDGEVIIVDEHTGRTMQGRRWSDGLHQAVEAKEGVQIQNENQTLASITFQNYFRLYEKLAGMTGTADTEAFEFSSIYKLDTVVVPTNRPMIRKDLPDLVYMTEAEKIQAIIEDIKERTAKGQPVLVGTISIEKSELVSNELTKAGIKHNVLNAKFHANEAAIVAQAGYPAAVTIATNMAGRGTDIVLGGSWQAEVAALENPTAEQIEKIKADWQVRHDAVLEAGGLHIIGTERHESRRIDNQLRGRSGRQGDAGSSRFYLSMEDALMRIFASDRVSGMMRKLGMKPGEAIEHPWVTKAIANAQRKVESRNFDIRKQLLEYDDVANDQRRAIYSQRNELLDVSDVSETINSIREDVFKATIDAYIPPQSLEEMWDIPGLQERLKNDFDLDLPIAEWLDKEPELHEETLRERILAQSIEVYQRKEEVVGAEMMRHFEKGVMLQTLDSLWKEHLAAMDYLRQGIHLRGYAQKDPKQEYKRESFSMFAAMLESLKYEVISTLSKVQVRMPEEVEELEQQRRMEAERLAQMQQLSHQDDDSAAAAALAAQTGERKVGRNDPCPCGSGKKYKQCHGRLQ

The first assay addresses Protein translocase subunit SecA (Escherichia coli (strain K12)) (UniProt P10408). The experiment in a line: Assay to Identify E. coli SecA ATPase Inhibitors. The assay is classed as functional. Further details: scale not given: direction of the effect not stated beside the values. The following applies: 30 µM.
In the case of `CCn1cc(Br)c(C(=O)NCc2cccnc2)n1`, the Percent Effect is -2.44%.
As for `Cn1nc2c(cc1=O)CN(CCc1nc3ccccc3c(=O)[nH]1)CC2`, the Percent Effect is -4.31%.
Same read-out and setting: the result for `COc1cccc2c1OCC(CNC(=O)CSc1nc(N)n[nH]1)C2` (stereo not drawn) reads -4.78%; that for `COCCCNC(=O)CN(C)C(=O)c1cc(C)ccc1N(C)C(C)C`, -2.35%.
As to `c1ccc2sc(CN3CCCC3c3noc(C4CC4)n3)nc2c1` (stereo not drawn), the Percent Effect is -2.02%.
Still for that read-out and setting: to `COCCO[C@@H]1CCN(Cc2csc(C)n2)[C@H]1Cc1ccccc1` belongs -2.84%; to `C[C@@H]1CN(C(=O)c2ccsc2)C[C@]12CCN(c1ccsc1)C2=O`, -3.14%; to `CC(O)CC(C)(C)CNC(=O)NCc1cccc(-n2cncn2)c1` (stereo not drawn), -3.57%.
Same read-out and setting: to `Cc1c(C(=O)NCC(C)C)nnn1-c1cccc2c1CCN(C)C2` belongs -4.34%; to `COc1ccc(CNCC(C)Oc2ccccn2)cc1Br` (stereo not drawn), 0.219%; to `Cc1ccc(CN2CCc3ncc(CNS(C)(=O)=O)n3CC2)o1`, -0.0355%.
The same measure, in the same setting: to `Cc1nc(CN2CCCC(NCc3c(C)nc4sccn34)C2)no1` (stereo not drawn) belongs -2.09%.
Turning to `Cc1cn2nc(N3CCCN(Cc4noc(C)n4)CC3)sc2n1`, the Percent Effect is -4%.
The same measure, in the same setting: the result for `CC(NC(=O)NCCNc1cnccn1)c1cccs1` (stereo not drawn) reads -1.5%.
Still for that read-out and setting: the result for `CCOCC1CN(Cc2cccc(C#N)c2)Cc2nccn2C1` (stereo not drawn) reads -3.99%; that for `COc1ccc(OCc2nc(C(=O)N3CC[C@H](O)[C@@H](O)C3)co2)cc1`, -5.04%; that for `O=C(CN1CCCC1Cn1cncn1)NCCc1c(F)cccc1F` (stereo not drawn), -9.37%.
Still for that read-out and setting: the result for `CN(C)c1ncnc2c1CCN(CC1CCOC1)CC2` (stereo not drawn) reads -2.84%; that for `CC(C)N(CC(N)=O)Cc1csc(COc2ccc(F)cc2)n1`, -3.17%; that for `Cc1nc(CN2CCCN(C(=O)c3ccccn3)CC2)oc1C`, -1.98%.
Consider `O=C(c1cccnc1N1CCOCC1)N1CCCC1Cn1cccn1` (stereo not drawn), for which the Percent Effect was -4.57%.
Same read-out and setting: to `CCN(C(=O)CN(C)C(c1cccc(F)c1)c1ccccn1)C1CC1` (stereo not drawn) belongs -1.83%; to `Cc1nc(C2(NCC(=O)NCCc3cccs3)CCCC2)no1`, -2.85%.
Same read-out and setting: to `CO[C@H]1CN(C(=O)c2ccccn2)[C@@H]2CCCO[C@H]12` belongs -0.127%; to `CCO[C@@H]1CO[C@@]2(CCCN(C(=O)c3ccc(OC)c(F)c3)C2)C1`, -3.5%.
In the case of `CC(C)S(=O)(=O)c1nnc(CCNC(=O)OC(C)(C)C)o1`, the Percent Effect was -7.35%.
Same read-out and setting: to `CCc1c(C(=O)NC2CCS(=O)(=O)C2)cnn1-c1ccc(F)cc1` (stereo not drawn) belongs -2.17%.
On the same count and under the same terms, to `CCn1nccc1CNC(=O)NC1CCCCC1` belongs -3.38%; to `CN(Cc1ccsc1)C(=O)Nc1cccnc1N1CCCC1`, -9.81%; to `CCCC1(CO)CCCN(c2ncccc2F)C1` (stereo not drawn), -0.789%.
Same read-out and setting: to `Cc1nc[nH]c1-c1nc2cc(S(=O)(=O)N3CCCC3)ccc2n1C` belongs -4.38%; to `CCNC(=O)N(C)Cc1ccc(SC)c(OC)c1`, -3.35%; to `COCC(=O)N1CCC(c2nc3ccc(-c4ccccc4)cn3n2)CC1`, 1.49%.
Turning to `CC(C(=O)NCc1ccnc(N2CCN(C)CC2)c1)n1cccn1` (stereo not drawn), the Percent Effect is -0.897%.
Same read-out and setting: the result for `CCc1c(C)nc2cc(C3CCN(Cc4ccccc4F)C3)nn2c1O` (stereo not drawn) reads 0.76%.
Still for that read-out and setting: to `O=C(COc1ccc(C(F)(F)F)cc1)NS(=O)(=O)c1cccnc1` belongs -0.269%; to `CN(C)S(=O)(=O)c1ccc(OCCNCCn2cccn2)cc1`, -6.54%; to `O=C(CN1CCCC(O)C1)NC(=O)NCc1cccs1` (stereo not drawn), -3.76%.
Still for that read-out and setting: the result for `CCOc1ncccc1CNC(=O)N1CCCC1c1ccncc1` (stereo not drawn) reads -1.89%.

For a further assay, the target named is T1, Ubiquitin-activating enzyme e1, putative (Leishmania donovani (strain BPK282A1)) (UniProt E9BSI1).
T1 sequence (whole entry): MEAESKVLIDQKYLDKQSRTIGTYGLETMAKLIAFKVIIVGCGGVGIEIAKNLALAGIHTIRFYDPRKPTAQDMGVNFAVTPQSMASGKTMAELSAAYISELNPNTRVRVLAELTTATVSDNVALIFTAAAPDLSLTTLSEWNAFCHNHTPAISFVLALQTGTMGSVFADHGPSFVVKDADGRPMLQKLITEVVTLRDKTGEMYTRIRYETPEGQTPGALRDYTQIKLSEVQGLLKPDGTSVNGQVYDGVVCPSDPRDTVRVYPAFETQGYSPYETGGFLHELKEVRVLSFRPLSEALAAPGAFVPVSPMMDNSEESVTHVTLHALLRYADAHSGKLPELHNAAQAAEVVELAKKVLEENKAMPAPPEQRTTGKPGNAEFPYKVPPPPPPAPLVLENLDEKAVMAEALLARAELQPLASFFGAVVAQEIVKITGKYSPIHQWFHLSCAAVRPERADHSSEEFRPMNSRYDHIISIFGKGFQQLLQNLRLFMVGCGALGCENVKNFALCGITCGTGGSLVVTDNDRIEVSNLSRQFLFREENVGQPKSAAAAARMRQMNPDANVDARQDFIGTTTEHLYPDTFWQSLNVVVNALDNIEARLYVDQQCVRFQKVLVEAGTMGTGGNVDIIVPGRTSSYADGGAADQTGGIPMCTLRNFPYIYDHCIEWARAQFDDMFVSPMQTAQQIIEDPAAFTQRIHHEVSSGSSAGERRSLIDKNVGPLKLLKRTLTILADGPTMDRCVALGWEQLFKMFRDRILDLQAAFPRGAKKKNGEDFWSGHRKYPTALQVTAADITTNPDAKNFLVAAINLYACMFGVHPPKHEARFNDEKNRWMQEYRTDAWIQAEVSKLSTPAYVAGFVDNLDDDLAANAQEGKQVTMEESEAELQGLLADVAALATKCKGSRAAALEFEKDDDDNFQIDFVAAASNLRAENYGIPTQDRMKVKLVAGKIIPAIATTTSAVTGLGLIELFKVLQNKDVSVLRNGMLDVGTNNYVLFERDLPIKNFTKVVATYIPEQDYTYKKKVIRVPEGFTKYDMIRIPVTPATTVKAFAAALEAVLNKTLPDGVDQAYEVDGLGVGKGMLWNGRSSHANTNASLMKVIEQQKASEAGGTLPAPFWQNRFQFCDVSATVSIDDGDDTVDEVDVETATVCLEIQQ
The experiment in a line: Leishmania donovani Ubiquitin Activating Enzyme (LdE1). Format: functional. Further details: scale not given: direction of the effect not stated beside the values. The note with it: 30 µM.
For `CCn1cc(Br)c(C(=O)NCc2cccnc2)n1`, the Percent Effect worked out at 7.79%.
Still for that read-out and setting: to `Cn1nc2c(cc1=O)CN(CCc1nc3ccccc3c(=O)[nH]1)CC2` belongs 5.48%.
The same measure, in the same setting: the result for `COc1cccc2c1OCC(CNC(=O)CSc1nc(N)n[nH]1)C2` (stereo not drawn) reads 0%; that for `COCCCNC(=O)CN(C)C(=O)c1cc(C)ccc1N(C)C(C)C`, 10.8%.
As to `c1ccc2sc(CN3CCCC3c3noc(C4CC4)n3)nc2c1` (stereo not drawn), the Percent Effect was -13.5%.
On the same count and under the same terms, the result for `COCCO[C@@H]1CCN(Cc2csc(C)n2)[C@H]1Cc1ccccc1` reads -5.41%; that for `C[C@@H]1CN(C(=O)c2ccsc2)C[C@]12CCN(c1ccsc1)C2=O`, 0%.
For `CC(O)CC(C)(C)CNC(=O)NCc1cccc(-n2cncn2)c1` (stereo not drawn), the Percent Effect is -2.7%.
For `Cc1c(C(=O)NCC(C)C)nnn1-c1cccc2c1CCN(C)C2`, the Percent Effect stood at 2.63%.
Still for that read-out and setting: the result for `COc1ccc(CNCC(C)Oc2ccccn2)cc1Br` (stereo not drawn) reads 17.3%; that for `Cc1ccc(CN2CCc3ncc(CNS(C)(=O)=O)n3CC2)o1`, 8.22%.
Still for that read-out and setting: the result for `Cc1nc(CN2CCCC(NCc3c(C)nc4sccn34)C2)no1` (stereo not drawn) reads 5.2%; that for `Cc1cn2nc(N3CCCN(Cc4noc(C)n4)CC3)sc2n1`, 11.4%.
Still for that read-out and setting: to `CC(NC(=O)NCCNc1cnccn1)c1cccs1` (stereo not drawn) belongs 23.4%; to `CCOCC1CN(Cc2cccc(C#N)c2)Cc2nccn2C1` (stereo not drawn), -5.48%.
Consider `COc1ccc(OCc2nc(C(=O)N3CC[C@H](O)[C@@H](O)C3)co2)cc1`, for which the Percent Effect came to 2.7%.
Same read-out and setting: to `O=C(CN1CCCC1Cn1cncn1)NCCc1c(F)cccc1F` (stereo not drawn) belongs 18.4%; to `CN(C)c1ncnc2c1CCN(CC1CCOC1)CC2` (stereo not drawn), 8.11%.
The same measure, in the same setting: to `CC(C)N(CC(N)=O)Cc1csc(COc2ccc(F)cc2)n1` belongs 25.3%.
The same measure, in the same setting: the result for `Cc1nc(CN2CCCN(C(=O)c3ccccn3)CC2)oc1C` reads 7.79%; that for `O=C(c1cccnc1N1CCOCC1)N1CCCC1Cn1cccn1` (stereo not drawn), 7.79%.
For the compound `CCN(C(=O)CN(C)C(c1cccc(F)c1)c1ccccn1)C1CC1` (stereo not drawn), the Percent Effect was -5.2%.
The same measure, in the same setting: the result for `Cc1nc(C2(NCC(=O)NCCc3cccs3)CCCC2)no1` reads 7.89%; that for `CO[C@H]1CN(C(=O)c2ccccn2)[C@@H]2CCCO[C@H]12`, -2.7%.
In the case of `CCO[C@@H]1CO[C@@]2(CCCN(C(=O)c3ccc(OC)c(F)c3)C2)C1`, the Percent Effect was 10.4%.
Same read-out and setting: the result for `CC(C)S(=O)(=O)c1nnc(CCNC(=O)OC(C)(C)C)o1` reads 4%; that for `CCc1c(C(=O)NC2CCS(=O)(=O)C2)cnn1-c1ccc(F)cc1` (stereo not drawn), 15.2%; that for `CCn1nccc1CNC(=O)NC1CCCCC1`, 7.79%.
Same read-out and setting: the result for `CN(Cc1ccsc1)C(=O)Nc1cccnc1N1CCCC1` reads 7.89%; that for `CCCC1(CO)CCCN(c2ncccc2F)C1` (stereo not drawn), 5.41%; that for `Cc1nc[nH]c1-c1nc2cc(S(=O)(=O)N3CCCC3)ccc2n1C`, 11%.
Same read-out and setting: the result for `CCNC(=O)N(C)Cc1ccc(SC)c(OC)c1` reads 21.6%; that for `COCC(=O)N1CCC(c2nc3ccc(-c4ccccc4)cn3n2)CC1`, -153%; that for `CC(C(=O)NCc1ccnc(N2CCN(C)CC2)c1)n1cccn1` (stereo not drawn), 0%.
In the case of `CCc1c(C)nc2cc(C3CCN(Cc4ccccc4F)C3)nn2c1O` (stereo not drawn), the Percent Effect was -14.9%.
On to `O=C(COc1ccc(C(F)(F)F)cc1)NS(=O)(=O)c1cccnc1`, for which the Percent Effect was found to be 0%.
Turning to `CN(C)S(=O)(=O)c1ccc(OCCNCCn2cccn2)cc1`, the Percent Effect came out at 1.27%.
For the compound `O=C(CN1CCCC(O)C1)NC(=O)NCc1cccs1` (stereo not drawn), the Percent Effect was 13.2%.
Still for that read-out and setting: the result for `CCOc1ncccc1CNC(=O)N1CCCC1c1ccncc1` (stereo not drawn) reads 5.33%.
